According to PubChem BioAssay (NCATS):
Inconclusive results are not listed. Active and inactive are the calls of the source. Calls come from the whole dose curve; as a rule, active = well fitted inhibition curve with a large enough effect; inconclusive = small, poorly fitted or top-dose-only effect; inactive = no such curve, though single readings can be large or run the other way.

The molecules below were run against Cytochrome P450 3A4 (Homo sapiens) (UniProt P08684) (assay: qHTS Assay for Inhibitors and Substrates of Cytochrome P450 3A4 (AID 884; note: nearly all actives have a fitted effect of over 50% in size)). Details: recombinant CYP3A4, Luciferin-PPXE luminescence; series mostly up to 57.1 µM; activity change, negative = inhibition: at the top concentration.
Chain of Cytochrome P450 3A4 (Homo sapiens) (P08684 whole entry, looked up): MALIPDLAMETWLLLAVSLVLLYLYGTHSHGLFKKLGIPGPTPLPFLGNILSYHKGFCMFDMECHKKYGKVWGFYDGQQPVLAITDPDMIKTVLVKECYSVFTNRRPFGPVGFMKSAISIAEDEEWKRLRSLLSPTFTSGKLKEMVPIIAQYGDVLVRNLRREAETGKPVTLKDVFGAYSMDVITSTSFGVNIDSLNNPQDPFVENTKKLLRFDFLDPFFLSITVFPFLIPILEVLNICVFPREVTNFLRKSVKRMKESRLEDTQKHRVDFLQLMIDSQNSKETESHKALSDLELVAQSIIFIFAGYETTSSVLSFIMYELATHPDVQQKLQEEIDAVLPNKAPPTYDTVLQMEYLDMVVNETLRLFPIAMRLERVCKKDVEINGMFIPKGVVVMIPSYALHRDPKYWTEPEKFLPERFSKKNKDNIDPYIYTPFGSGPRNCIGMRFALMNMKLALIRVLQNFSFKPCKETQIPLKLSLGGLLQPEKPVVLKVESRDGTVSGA
Outline: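 20 nM human CYP3A4 with 25 uM Luciferin-PPXE (at KM) in 200 mM KPO4, preincubated 10 min with compound; NADPH regeneration started a 60 min RT reaction. Luciferin detected by luminescence, normalized to 57 uM ketoconazole as full inhibition.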
% is set by controls: 0 for no effect and ±100 for the full control effect; potency is the fitted concentration of half-maximal effect.

SMILES	activity change, negative = inhibition	Potency
CC(C#N)CCC#N (stereo not drawn)	-1.59% (inactive)	–
Nc1cc(Cl)ccc1Cl	-30% (inactive)	–
Nc1cccc(Cl)c1	-27.4% (inactive)	–
ClCc1ccccc1	-13% (inactive)	–
CCC/C=N/O	0.4% (inactive)	–
COc1c(C(C)(C)C)cc([N+](=O)[O-])c(C)c1[N+](=O)[O-]	-24.8% (inactive)	–
O=S(=O)(Cl)c1ccccc1	14.8% (inactive)	–
C=CCOCC1CO1 (stereo not drawn)	4.29% (inactive)	–
c1ccoc1	-7.81% (inactive)	–
Clc1ccccc1	-0.986% (inactive)	–
ClC(Cl)(Cl)C(Cl)(Cl)Cl	-7.36% (inactive)	–
CCOC(=O)C1OC1(C)c1ccccc1 (stereo not drawn)	0.867% (inactive)	–
C/C=C/CC#N	-1.84% (inactive)	–
ClC(Cl)C(Cl)Cl	-0.513% (inactive)	–
C=CCCl	-5.29% (inactive)	–
Oc1c(Cl)cccc1Cl	9.99% (inactive)	–
Brc1cccc(-c2ccccc2)c1	-1.98% (inactive)	–
C=CCO	-5.12% (inactive)	–
OCCCCO	-17.1% (inactive)	–

SMILES	activity change, negative = inhibition	Potency
Nn1cnnc1	-14.6% (inactive)	–
BrCCc1ccccc1	-11.9% (inactive)	–
Cc1ccccc1[N+](=O)[O-]	-5.39% (inactive)	–
CCCCOC(=O)c1ccccc1N	-2.29% (inactive)	–
Clc1cc(Cl)c(Cl)c(Cl)c1	-2.16% (inactive)	–
Cc1ccc(N)c(C)c1	-9.83% (inactive)	–
C1CC2OC2CC1C1CO1 (stereo not drawn)	-18.4% (inactive)	–
CN(C)C(=O)Cl	-1.81% (inactive)	–
Cc1ccc(N=C=O)cc1N=C=O	–	15.8 µM (active)
O=C(Cl)OCc1ccccc1	-0.751% (inactive)	–
C=CC(=O)OC	-4.44% (inactive)	–
CCN(CC)N=O	-3.51% (inactive)	–
OCC(Cl)CCl (stereo not drawn)	-9.62% (inactive)	–
CC(C)CON=O	0.488% (inactive)	–
CC[N+](=O)[O-]	-1.65% (inactive)	–
CC(C)(Cl)[N+](=O)[O-]	-6.25% (inactive)	–
C[N+](=O)[O-]	-7.85% (inactive)	–
CC(C)OC(=O)Cc1ccccc1	-4.7% (inactive)	–
ClCC(Br)CBr (stereo not drawn)	-15.8% (inactive)	–
